Here are results for 31 compounds from ChEMBL document CHEMBL2218924, “A broad activity screen in support of a chemogenomic map for kinase signalling research and drug discovery” (Biochem J, 2013).

Structures are written as SMILES.

The target of the first test is Mitogen-activated protein kinase kinase kinase 9 (Homo sapiens) (UniProt P80192). As to conditions: at 10 µM.
Chain of Mitogen-activated protein kinase kinase kinase 9 (Homo sapiens) (P80192 whole entry, looked up): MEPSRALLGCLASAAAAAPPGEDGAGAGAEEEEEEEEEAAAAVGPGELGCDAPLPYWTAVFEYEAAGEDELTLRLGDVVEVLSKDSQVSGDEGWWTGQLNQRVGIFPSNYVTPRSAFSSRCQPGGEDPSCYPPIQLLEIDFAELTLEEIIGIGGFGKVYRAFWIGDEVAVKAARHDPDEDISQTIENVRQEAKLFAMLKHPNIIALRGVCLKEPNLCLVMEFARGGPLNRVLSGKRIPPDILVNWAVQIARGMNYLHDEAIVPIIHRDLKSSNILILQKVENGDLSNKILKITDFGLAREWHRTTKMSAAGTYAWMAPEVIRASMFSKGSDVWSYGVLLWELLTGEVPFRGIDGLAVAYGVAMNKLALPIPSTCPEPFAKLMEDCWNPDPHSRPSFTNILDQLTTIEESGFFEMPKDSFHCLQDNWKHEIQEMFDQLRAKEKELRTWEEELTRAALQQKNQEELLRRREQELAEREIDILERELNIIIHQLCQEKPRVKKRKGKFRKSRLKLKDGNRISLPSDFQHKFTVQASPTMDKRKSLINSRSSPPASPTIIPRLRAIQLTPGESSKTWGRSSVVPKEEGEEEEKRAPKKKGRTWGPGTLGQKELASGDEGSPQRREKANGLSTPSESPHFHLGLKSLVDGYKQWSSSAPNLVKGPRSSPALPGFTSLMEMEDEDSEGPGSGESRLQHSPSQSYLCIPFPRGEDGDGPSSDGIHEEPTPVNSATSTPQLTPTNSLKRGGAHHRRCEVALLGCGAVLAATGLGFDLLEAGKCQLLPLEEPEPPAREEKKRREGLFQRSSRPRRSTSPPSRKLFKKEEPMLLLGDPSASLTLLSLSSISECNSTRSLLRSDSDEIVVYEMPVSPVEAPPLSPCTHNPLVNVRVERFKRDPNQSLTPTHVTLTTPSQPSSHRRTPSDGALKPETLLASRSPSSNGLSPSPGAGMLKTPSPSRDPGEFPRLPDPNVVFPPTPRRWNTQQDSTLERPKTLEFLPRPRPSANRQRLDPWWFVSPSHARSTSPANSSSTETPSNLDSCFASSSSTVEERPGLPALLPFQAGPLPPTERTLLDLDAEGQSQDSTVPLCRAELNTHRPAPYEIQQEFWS
As to `Cn1c2ccccc2c2c3c(c4c5ccccc5n(CCC#N)c4c21)CNC3=O`, the residual activity turned out to be 2%.
The same measure, in the same setting: the result for `Nc1ncnc2c1cnn2-c1ccccc1` reads 57%.
Same read-out and setting: the result for `O=C1Cc2c([nH]c3ccc([N+](=O)[O-])cc23)-c2ccccc2N1` reads 5%; that for `O=c1cc(N2CCOCC2)oc2c1ccc1ccccc12`, 101%; that for `c1ccc(-c2cnc(Nc3ccc(OCCN4CCCC4)cc3)s2)cc1`, 22%.
Still for that read-out and setting: the result for `O=C(NC(NC(=S)Nc1ccc(F)c([N+](=O)[O-])c1)C(Cl)(Cl)Cl)C(c1ccccc1)c1ccccc1` (stereo not given) reads 103%; that for `O=C1NC(=O)C(c2cn(CCCO)c3ncccc23)=C1c1cnccn1`, 55%; that for `O=C(Nc1nc2ccccc2n1CCN1CCOCC1)c1cccc([N+](=O)[O-])c1`, 75%.
For the compound `NCCNc1ncc(C(N)=O)c(Nc2cccc(C(F)(F)F)c2)n1`, the residual activity amounted to 4%.
Turning to `O=C(O)/C=C/c1cc(Br)c(Br)c(Br)c1Br`, the residual activity is 72%.
The same measure, in the same setting: the value for `CC(C)(C)n1nc(Cc2cccc3ccccc23)c2c(N)ncnc21` was 18%; that for `O=C(CCCc1ccc(-c2ccccc2F)cc1)Nc1ccc(O)cc1` was 89%; that for `CSc1nc(-c2ccc(F)cc2)c(-c2ccnc(NC(C)c3ccccc3)c2)[nH]1` (stereo not given) was 85%.
Same read-out and setting: the value for `CCN(CC)CCNC(=O)c1c(C)[nH]c(/C=C2\C(=O)Nc3ccc(Cl)cc32)c1C` was 4%; that for `O=C1Nc2ccc(Cl)cc2/C1=C/c1cc(Cl)c(O)c(Cl)c1` was 18%.
On to `COc1cc2nccc(Oc3ccc(NC(=S)NC(=O)c4ccccc4C)cc3)c2cc1OC`, for which the residual activity came out at 41%.
The same measure, in the same setting: the value for `N#C/C(=C1/Nc2ccccc2S1)c1ccnc(NCCc2cccnc2)n1` was 9%.
On the same count and under the same terms, the value for `CC(C)(C)c1nc2c3ccc(F)cc3c3c(=O)[nH]ccc3c2[nH]1` was 21%; that for `O=C1Cc2c([nH]c3ccc(Br)cc23)-c2ccccc2N1` was 4%; that for `N#Cc1c(NC(=O)c2cccc3ccccc23)sc2c1CCCC2` was 95%.
Same read-out and setting: the value for `O=c1cc(N2CCNCC2)oc2c(-c3ccccc3)cccc12` was 104%; that for `O=C1NC(=O)c2c1c1c3ccccc3[nH]c1n1cncc21` was 12%; that for `Nc1n[nH]c2nc3ccccc3nc12` was 41%.
For `NC(=O)c1ccc(-c2nc(-c3ccc4c(c3)OCCO4)c(-c3ccccn3)[nH]2)cc1`, the residual activity stood at 79%.
Turning to `NC(=O)Nc1sc(-c2ccc(F)cc2)cc1C(N)=O`, the residual activity is 1%.

For another test, the target named is Serine/threonine-protein kinase MRCK alpha (Homo sapiens) (UniProt Q5VT25). The following applies: at 1 µM.
Chain of Serine/threonine-protein kinase MRCK alpha (Homo sapiens) (Q5VT25 whole entry): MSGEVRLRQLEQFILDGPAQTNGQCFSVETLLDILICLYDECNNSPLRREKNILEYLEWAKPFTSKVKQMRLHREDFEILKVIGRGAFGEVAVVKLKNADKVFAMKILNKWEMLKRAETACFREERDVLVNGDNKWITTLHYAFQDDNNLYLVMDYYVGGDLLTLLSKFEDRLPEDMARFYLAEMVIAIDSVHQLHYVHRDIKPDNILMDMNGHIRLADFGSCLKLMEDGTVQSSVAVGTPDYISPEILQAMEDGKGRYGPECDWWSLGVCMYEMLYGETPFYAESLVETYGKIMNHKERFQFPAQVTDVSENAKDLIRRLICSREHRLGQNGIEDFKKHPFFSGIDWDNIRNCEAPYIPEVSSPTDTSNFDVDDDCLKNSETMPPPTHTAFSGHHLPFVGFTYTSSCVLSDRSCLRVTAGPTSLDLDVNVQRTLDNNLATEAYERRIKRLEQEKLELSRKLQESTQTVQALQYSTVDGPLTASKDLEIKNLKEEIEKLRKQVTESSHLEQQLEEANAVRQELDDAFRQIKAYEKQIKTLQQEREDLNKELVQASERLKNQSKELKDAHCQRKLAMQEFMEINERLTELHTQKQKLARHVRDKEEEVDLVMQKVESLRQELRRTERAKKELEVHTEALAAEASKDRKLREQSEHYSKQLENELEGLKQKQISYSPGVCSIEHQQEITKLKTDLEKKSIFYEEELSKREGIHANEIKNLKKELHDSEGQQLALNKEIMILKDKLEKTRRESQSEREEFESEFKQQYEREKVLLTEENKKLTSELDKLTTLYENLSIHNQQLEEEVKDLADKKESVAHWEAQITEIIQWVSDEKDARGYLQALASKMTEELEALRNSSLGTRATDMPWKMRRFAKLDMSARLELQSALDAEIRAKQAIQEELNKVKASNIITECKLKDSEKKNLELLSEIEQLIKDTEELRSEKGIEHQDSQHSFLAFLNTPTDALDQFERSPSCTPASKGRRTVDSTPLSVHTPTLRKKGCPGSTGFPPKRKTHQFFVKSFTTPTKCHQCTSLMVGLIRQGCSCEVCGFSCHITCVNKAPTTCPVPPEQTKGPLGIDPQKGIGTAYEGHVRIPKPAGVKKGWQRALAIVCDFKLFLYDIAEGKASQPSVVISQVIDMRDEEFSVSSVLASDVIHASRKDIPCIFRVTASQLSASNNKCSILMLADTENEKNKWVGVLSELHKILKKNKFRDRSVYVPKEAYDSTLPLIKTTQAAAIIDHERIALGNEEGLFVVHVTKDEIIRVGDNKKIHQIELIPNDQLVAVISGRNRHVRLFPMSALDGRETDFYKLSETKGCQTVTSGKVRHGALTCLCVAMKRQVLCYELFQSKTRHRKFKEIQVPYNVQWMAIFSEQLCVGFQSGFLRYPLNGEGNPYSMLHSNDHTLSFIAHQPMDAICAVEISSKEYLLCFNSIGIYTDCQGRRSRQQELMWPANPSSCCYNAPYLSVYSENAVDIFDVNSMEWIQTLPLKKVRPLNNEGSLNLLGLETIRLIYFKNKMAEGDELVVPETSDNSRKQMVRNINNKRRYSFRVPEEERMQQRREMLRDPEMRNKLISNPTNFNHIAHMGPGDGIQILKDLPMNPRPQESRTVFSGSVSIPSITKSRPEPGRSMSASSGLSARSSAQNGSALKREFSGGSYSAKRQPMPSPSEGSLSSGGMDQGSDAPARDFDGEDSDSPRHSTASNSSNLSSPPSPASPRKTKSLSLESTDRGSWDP
Take `O=C1Cc2c([nH]c3ccc([N+](=O)[O-])cc23)-c2ccccc2N1`: the residual activity came out at 60%.
The same measure, in the same setting: the value for `O=c1cc(N2CCOCC2)oc2c1ccc1ccccc12` was 105%; that for `c1ccc(-c2cnc(Nc3ccc(OCCN4CCCC4)cc3)s2)cc1` was 107%.
Same read-out and setting: the result for `Nc1ncnc2c1c(-c1ccc(Oc3ccccc3)cc1)cn2C1CCCC1` reads 107%.
Regarding `NCCNc1ncc(C(N)=O)c(Nc2cccc(C(F)(F)F)c2)n1`, the residual activity was determined as 104%.
The same measure, in the same setting: the result for `CC(C)(C)n1nc(Cc2cccc3ccccc23)c2c(N)ncnc21` reads 95%; that for `O=C(CCCc1ccc(-c2ccccc2F)cc1)Nc1ccc(O)cc1`, 107%.
Turning to `CC(C)[C@H](CO)Nc1nc(Nc2cc(N)cc(Cl)c2)c2ncn(C(C)C)c2n1`, the residual activity came out at 122%.
Still for that read-out and setting: the result for `O=C1Nc2ccc(Cl)cc2/C1=C/c1cc(Cl)c(O)c(Cl)c1` reads 99%; that for `O=c1c(-c2ccc(F)cc2)c(-c2ccncc2)[nH]n1-c1ccc(Cl)cc1`, 119%; that for `O=c1cc(N2CCNCC2)oc2c(-c3ccccc3)cccc12`, 86%.
On the same count and under the same terms, the result for `O=C1NC(=O)c2c1c1c3ccccc3[nH]c1n1cncc21` reads 99%; that for `O=C(c1ccccc1)c1ccc(N2CCOCC2)cc1O`, 100%.

Another test has the same target. The following applies: at 10 µM.
With `Cn1c2ccccc2c2c3c(c4c5ccccc5n(CCC#N)c4c21)CNC3=O`, the residual activity stood at 79%.
For the compound `O=C1Cc2c([nH]c3ccc([N+](=O)[O-])cc23)-c2ccccc2N1`, the residual activity is 79%.
Still for that read-out and setting: the value for `O=c1cc(N2CCOCC2)oc2c1ccc1ccccc12` was 99%; that for `N#C/C(=C\c1ccc(O)c(O)c1)C(=O)NCc1ccccc1` was 87%; that for `c1ccc(-c2cnc(Nc3ccc(OCCN4CCCC4)cc3)s2)cc1` was 106%.
On the same count and under the same terms, the result for `Nc1ncnc2c1c(-c1ccc(Oc3ccccc3)cc1)cn2C1CCCC1` reads 118%; that for `NCCNc1ncc(C(N)=O)c(Nc2cccc(C(F)(F)F)c2)n1`, 105%.
For `CC(C)(C)n1nc(Cc2cccc3ccccc23)c2c(N)ncnc21`, the residual activity is 119%.
On the same count and under the same terms, the value for `O=C(CCCc1ccc(-c2ccccc2F)cc1)Nc1ccc(O)cc1` was 136%; that for `O=C1Nc2ccc(Cl)cc2/C1=C/c1cc(Cl)c(O)c(Cl)c1` was 96%; that for `COc1cc2nccc(Oc3ccc(NC(=S)NC(=O)c4ccccc4C)cc3)c2cc1OC` was 124%.
On to `O=C1NC(=O)c2c1c1c3ccccc3[nH]c1n1cncc21`, for which the residual activity was 90%.
Same read-out and setting: the result for `O=C(c1ccccc1)c1ccc(N2CCOCC2)cc1O` reads 100%.

The next test deals with Serine/threonine-protein kinase MRCK beta (Homo sapiens) (UniProt Q9Y5S2). The following applies: at 1 µM.
Chain of Serine/threonine-protein kinase MRCK beta (Homo sapiens) (Q9Y5S2 whole entry): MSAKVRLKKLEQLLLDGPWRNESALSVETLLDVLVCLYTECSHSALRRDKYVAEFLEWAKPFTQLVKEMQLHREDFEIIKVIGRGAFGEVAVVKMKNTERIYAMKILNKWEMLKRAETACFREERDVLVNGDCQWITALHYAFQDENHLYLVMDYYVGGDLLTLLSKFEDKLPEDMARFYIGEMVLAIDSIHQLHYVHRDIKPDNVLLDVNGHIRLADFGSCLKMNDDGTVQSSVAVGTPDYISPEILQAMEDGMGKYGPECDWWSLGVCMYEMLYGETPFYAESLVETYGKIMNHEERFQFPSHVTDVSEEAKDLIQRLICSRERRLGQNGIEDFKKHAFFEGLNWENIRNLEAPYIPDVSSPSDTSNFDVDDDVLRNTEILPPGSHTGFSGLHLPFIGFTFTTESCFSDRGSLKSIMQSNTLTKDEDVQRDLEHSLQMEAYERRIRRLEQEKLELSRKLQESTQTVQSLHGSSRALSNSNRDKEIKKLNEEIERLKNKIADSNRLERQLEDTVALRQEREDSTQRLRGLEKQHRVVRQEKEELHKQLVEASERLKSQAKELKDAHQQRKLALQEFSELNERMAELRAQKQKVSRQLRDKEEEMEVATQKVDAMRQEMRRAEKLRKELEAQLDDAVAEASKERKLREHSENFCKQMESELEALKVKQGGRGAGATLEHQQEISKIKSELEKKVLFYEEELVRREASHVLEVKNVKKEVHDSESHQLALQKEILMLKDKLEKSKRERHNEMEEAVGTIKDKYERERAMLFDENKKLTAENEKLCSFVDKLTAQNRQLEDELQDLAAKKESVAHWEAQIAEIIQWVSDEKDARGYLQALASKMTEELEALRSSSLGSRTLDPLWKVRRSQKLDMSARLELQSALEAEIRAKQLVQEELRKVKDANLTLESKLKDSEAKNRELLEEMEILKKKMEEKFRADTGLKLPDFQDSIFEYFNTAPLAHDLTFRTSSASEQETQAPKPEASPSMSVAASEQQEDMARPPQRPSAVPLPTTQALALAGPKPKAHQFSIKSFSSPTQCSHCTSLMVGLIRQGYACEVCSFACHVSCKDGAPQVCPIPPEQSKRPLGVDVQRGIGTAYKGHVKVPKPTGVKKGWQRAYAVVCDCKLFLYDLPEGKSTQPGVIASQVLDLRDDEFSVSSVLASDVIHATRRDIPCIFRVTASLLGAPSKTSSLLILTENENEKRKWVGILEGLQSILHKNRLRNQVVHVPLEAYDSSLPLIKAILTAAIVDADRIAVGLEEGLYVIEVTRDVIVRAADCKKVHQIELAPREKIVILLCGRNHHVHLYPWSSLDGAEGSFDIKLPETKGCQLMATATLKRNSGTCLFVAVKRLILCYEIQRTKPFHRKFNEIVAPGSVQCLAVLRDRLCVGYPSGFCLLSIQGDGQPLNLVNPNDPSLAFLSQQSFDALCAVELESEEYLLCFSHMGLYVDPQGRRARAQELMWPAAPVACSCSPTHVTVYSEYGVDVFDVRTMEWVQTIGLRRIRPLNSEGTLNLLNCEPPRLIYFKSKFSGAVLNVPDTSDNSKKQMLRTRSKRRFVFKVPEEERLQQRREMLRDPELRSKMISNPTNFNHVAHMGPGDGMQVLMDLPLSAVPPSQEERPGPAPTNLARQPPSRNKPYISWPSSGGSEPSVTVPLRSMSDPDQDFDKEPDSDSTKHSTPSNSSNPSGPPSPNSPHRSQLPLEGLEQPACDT
Turning to `Cn1c2ccccc2c2c3c(c4c5ccccc5n(CCC#N)c4c21)CNC3=O`, the residual activity stood at 74%.
On the same count and under the same terms, the result for `Nc1ncnc2c1cnn2-c1ccccc1` reads 95%.
Still for that read-out and setting: the result for `O=C1Cc2c([nH]c3ccc([N+](=O)[O-])cc23)-c2ccccc2N1` reads 48%; that for `O=c1cc(N2CCOCC2)oc2c1ccc1ccccc12`, 95%; that for `N#C/C(=C\c1ccc(O)c(O)c1)C(=O)NCc1ccccc1`, 87%.
Still for that read-out and setting: the value for `c1ccc(-c2cnc(Nc3ccc(OCCN4CCCC4)cc3)s2)cc1` was 106%.
For `Nc1ncnc2c1c(-c1ccc(Oc3ccccc3)cc1)cn2C1CCCC1`, the residual activity turned out to be 90%.
For the compound `O=C(NC(NC(=S)Nc1ccc(F)c([N+](=O)[O-])c1)C(Cl)(Cl)Cl)C(c1ccccc1)c1ccccc1` (stereo not given), the residual activity stood at 97%.
Take `O=C(Nc1nc2ccccc2n1CCN1CCOCC1)c1cccc([N+](=O)[O-])c1`: the residual activity turned out to be 88%.
On the same count and under the same terms, the result for `O=C(O)/C=C/c1cc(Br)c(Br)c(Br)c1Br` reads 106%; that for `CC(C)(C)n1nc(Cc2cccc3ccccc23)c2c(N)ncnc21`, 99%; that for `O=C(CCCc1ccc(-c2ccccc2F)cc1)Nc1ccc(O)cc1`, 108%.
As for `CC(C)[C@H](CO)Nc1nc(Nc2cc(N)cc(Cl)c2)c2ncn(C(C)C)c2n1`, the residual activity worked out at 100%.
The same measure, in the same setting: the result for `O=C1Nc2ccc(Cl)cc2/C1=C/c1cc(Cl)c(O)c(Cl)c1` reads 80%.
Still for that read-out and setting: the value for `COc1cc2nccc(Oc3ccc(NC(=S)NC(=O)c4ccccc4C)cc3)c2cc1OC` was 84%; that for `O=C1Cc2c([nH]c3ccc(Br)cc23)-c2ccccc2N1` was 72%; that for `N#Cc1c(NC(=O)c2cccc3ccccc23)sc2c1CCCC2` was 100%.
Still for that read-out and setting: the value for `Fc1ccc(-c2nc3n(c2-c2ccncc2)CCS3)cc1` was 99%; that for `O=c1cc(N2CCNCC2)oc2c(-c3ccccc3)cccc12` was 93%; that for `O=C1NC(=O)c2c1c1c3ccccc3[nH]c1n1cncc21` was 82%.
Regarding `Nc1n[nH]c2nc3ccccc3nc12`, the residual activity was 86%.
On the same count and under the same terms, the value for `NC(=O)c1ccc(-c2nc(-c3ccc4c(c3)OCCO4)c(-c3ccccn3)[nH]2)cc1` was 95%; that for `NC(=O)Nc1sc(-c2ccc(F)cc2)cc1C(N)=O` was 80%; that for `O=C(c1ccccc1)c1ccc(N2CCOCC2)cc1O` was 91%.
